Source: PubChem BioAssay AID504332 (National Center for Advancing Translational Sciences (NCATS), 2011)
Out of some 350,000 compounds screened, about 31,000 (8.9%) were called active. Another 15% or so got no clear call; they are omitted. The sample as a whole holds a higher share of actives than the screen did. A number with no mark means an inactive call. Calls follow the shape of the dose curve; as a rule, active = well fitted inhibition curve with a large enough effect; inconclusive = small, poorly fitted or top-dose-only effect; inactive = no such curve, though single readings can be large or run the other way.

These molecules were tested against Histone-lysine N-methyltransferase EHMT2 (Homo sapiens) (UniProt Q96KQ7) (assay: qHTS Assay for Inhibitors of Histone Lysine Methyltransferase G9a). Conditions: G9a H3K9 monomethylation, AlphaScreen, 2 h; series mostly up to 59 µM; activity, negative = inhibition: at the top concentration.
Sequence of Histone-lysine N-methyltransferase EHMT2 (Homo sapiens) (Q96KQ7 913-1193 limits assumed): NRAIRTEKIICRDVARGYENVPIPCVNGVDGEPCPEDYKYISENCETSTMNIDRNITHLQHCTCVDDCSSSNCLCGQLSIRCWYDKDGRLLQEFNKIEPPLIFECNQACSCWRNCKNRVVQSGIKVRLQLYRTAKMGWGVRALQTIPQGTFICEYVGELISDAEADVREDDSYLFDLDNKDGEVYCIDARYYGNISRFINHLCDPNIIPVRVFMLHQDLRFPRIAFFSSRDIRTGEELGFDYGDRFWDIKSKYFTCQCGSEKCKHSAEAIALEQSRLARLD
Method in brief: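 G9a (20 nM) preincubated 15 min RT with compounds, then 500 nM biotinylated H3K9 peptide and 20 uM SAM added; 2 h RT reaction. Monomethyl-H3K9 product detected by AlphaScreen with anti-H3K9me1 antibody, streptavidin donor and anti-rabbit IgG acceptor beads.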
% is scaled to controls: 0 for no effect and ±100 for the full control effect; potency is read from the fitted curve at half-maximal effect.
Also: nearly all actives have a fitted effect of over 75% in size.

Row | Compound | activity, negative = inhibition | Potency
1 | O=C(NNC(=S)NCCCN1CCOCC1)c1ccncc1 |  | 20 µM (active)
2 | CN1CCN(c2ccc(S(=O)(=O)Nc3ccccc3)cc2[N+](=O)[O-])CC1 | -2.72% | 
3 | Cn1c(=O)n(C)c2cc(/C=N/NC(=O)c3cccc(Br)c3)ccc21 | 20.1% | 
4 | Cc1cc(F)ccc1NC(=O)C(C)n1c2ccccc2c2nc(=O)cc(C)n21 (centres undefined) | 7.01% [at 102 µM] | 
5 | CCOC(=O)N1CCN(Cc2nc3cc(NC(C)=O)ccc3n2C)CC1 | 18.2% [at 102 µM] | 
6 | CCn1c(CNS(=O)(=O)c2ccc(Cl)cc2)n[nH]c1=S |  | 28.2 µM (active)
7 | CC(C)CCN1CCC(C)(NC(=O)c2ccccc2)C1=O (centres undefined) | -0.393% [at 0.501 µM] | 
8 | NC(=O)c1sc(-c2ccsc2)cc1N |  | 14.1 µM (active)
9 | Fc1ccc(C(Nc2ccc(Cl)c(C(F)(F)F)c2)c2nnc(-c3ccccc3)o2)cc1 (centres undefined) | 31.9% | 
10 | O=[N+]([O-])/C(N=Nc1ccccc1)=N\Nc1ccccc1 |  | 31.6 µM (active)
11 | C=CS(=O)c1sc(Cl)c(N2CCOCC2)c1[N+](=O)[O-] (centres undefined) |  | 1.58 µM (active)
12 | O=C(c1ccc2c(c1)N(Cc1ccccc1F)C(=O)c1ccccc1S2(=O)=O)N1CCOCC1 | -32.7% | 
13 | COC(=O)c1ccc(OC)c(Cn2c(=O)n(Cc3ccccc3)c(=O)c3c2c2cc(OC)ccc2n3C)c1 | 3.08% | 
14 | CC[C@@]12C(=O)N(c3ccccc3)C(=O)N1[C@H](c1ccc(Br)cc1)[C@@H]1C(=O)N(C(C)(C)C)C(=O)[C@@H]12 | 53.8% [at 2.33 µM] | 
15 | CCOC(=O)c1ccc(CN(Cc2ccccc2)S(=O)(=O)c2ccc(Cl)cc2)cc1 | 21.8% | 
16 | COc1cc2ccccc2cc1C(=O)Nc1ccccc1C | 16.4% | 
17 | COc1ccccc1-c1oc2ccccc2c1C#CCCCCO | 7.94% [at 0.501 µM] | 
18 | CC1(C)CC(=O)C=C(c2ccc3ncccc3c2)C1 | 6.31% [at 2.33 µM] | 
19 | CC1CCN(S(=O)(=O)c2ccc3c(c2)N(CC(=O)NCCc2ccccc2)C(=O)CO3)CC1 | -25.8% | 
20 | CCCOc1ccc(-c2c(C(=O)N/N=C/c3ccco3)nnn2-c2nonc2N)cc1 | 19.6% [at 102 µM] | 
21 | N#CC(C(=O)c1ccc(S(=O)(=O)N2CCCCCC2)cc1)c1nc2ccccc2[nH]1 (centres undefined) | 25.8% [at 102 µM] | 
22 | O=C1C2CCCN2C(=O)N1CCCCN1CCN(c2cccc(C(F)(F)F)c2)CC1 (centres undefined) | 2.49% [at 0.501 µM] | 

Row | Compound | activity, negative = inhibition | Potency
23 | CC(C)(O)c1ccccc1CC[C@H](SCC1(CC(=O)O)CC1)c1cccc(/C=C/c2ccc3ccc(Cl)cc3n2)c1 | 1.82% [at 12.7 µM] | 
24 | Cc1ccccc1CNC(=O)CSc1nnc(C)c2c(C)n(-c3ccccc3)nc12 | -26.6% | 
25 | Cc1cccc(N2CCN(C(=O)CCSCc3ccccc3F)CC2)c1C | 4.33% | 
26 | CCOc1ccc(N2C(=O)CSC2=NC#N)cc1 | -16.5% [at 12.7 µM] | 
27 | CC(C)NC(=S)N1CCN(C(c2ccccc2)c2ccccc2)CC1 | 7.96% [at 102 µM] | 
28 | COCCNC(=S)N(Cc1cccnc1)Cc1ccc(OC)c(OC)c1 | 17.6% [at 102 µM] | 
29 | CCc1ccc2oc(-c3ccc(NC(=O)c4cc5ccccc5o4)cc3)nc2c1 | 6.7% | 
30 | O=C(CN1CCN(S(=O)(=O)/C=C/c2ccccc2)CC1)NC(=O)NCc1ccco1 |  | 20 µM (active)
31 | O=C(CN1C(=O)NC2(CCOc3ccccc32)C1=O)NCc1ccc(F)cc1 (centres undefined) | 28.5% [at 12.7 µM] | 
32 | CC(C)=CCCC(C)CN1CCC(n2nccc2NC(=O)c2ccccc2)CC1 (centres undefined) | 12.5% [at 102 µM] | 
33 | CC1CCC2CCCCC2N1C(=O)c1cc([N+](=O)[O-])cc([N+](=O)[O-])c1 (centres undefined) |  | 44.7 µM (active)
34 | CN1C(=O)CC(c2ccccc2)C1=O (centres undefined) |  | inactive
35 | Cc1nn(C(=O)c2ccoc2C)c(N)c1-c1ccccc1 |  | 31.6 µM (active)
36 | O=C1/C(=C/c2cccs2)CCc2ccccc21 | 10.6% [at 102 µM] | 
37 | O=C(c1ccco1)N1CCC2(CC1)CN(c1ncccn1)C2 | 6.99% [at 12.7 µM] | 
38 | CCOC(=O)C1CCCN(S(=O)(=O)c2cc(-c3cc(C)no3)ccc2OC)C1 (centres undefined) | -28.7% | 
39 | Cc1onc(-c2ccc(F)cc2F)c1C(=O)Nc1cccc(C(F)(F)F)c1 | 3.49% | 
40 | CCn1cc(C(=O)N(C)Cc2ccccc2)c(=O)c2cc(S(=O)(=O)N3CCCCCC3)ccc21 | 10.3% | 
41 | S=c1[nH]nc2c3c4c(sc3ncn12)CCCC4 |  | 1.12 µM (active)
42 | Cn1nccc1C(=O)NC1CCCc2c1cnn2-c1ccccc1F (centres undefined) | 16.6% [at 0.501 µM] | 
43 | CC(C)N1CCC(=NNc2ccc([N+](=O)[O-])cc2S(=O)(=O)N2CCOCC2)CC1 |  | 15.8 µM (active)
44 | COc1cccc(C(=O)OCc2cc(=O)oc3c(C)c(C)ccc23)c1OC | -5.18% [at 102 µM] | 

Row | Compound | activity, negative = inhibition | Potency
45 | COC(=O)c1ccc(/C=N/OCC(=O)Nc2cc(F)ccc2F)cc1 | 16.3% [at 102 µM] | 
46 | Nc1ccc(-c2nnc(-c3ccccc3)o2)cc1 | 25.3% [at 102 µM] | 
47 | Cc1ccc(S(=O)(=O)N2CCN(Cc3cccc(C)c3O)CC2)cc1 | 12.4% | 
48 | COC(=O)c1c(NC(=O)CCCOc2ccccc2)sc2c1CCC(C)C2 (centres undefined) | 45% | 
49 | O=C(CSc1nc(=O)[nH]c2c1CCCC2)Nc1cc(C(F)(F)F)ccc1Cl | 10.2% | 
50 | Cc1cc(Nc2ccc(C(=O)N3CCCCC3)cc2)c2cccc(C)c2n1 | -10.5% [at 102 µM] | 
51 | CC1=C(C(=O)OCc2ccc(C)cc2)C(c2ccccc2Cl)CC(=O)N1 (centres undefined) | -30.3% | 
52 | COc1ccc(C)cc1-n1c(-c2ccc(C)cc2)cc2c1CC(C)(C)CC2=O | 13.1% | 
53 | CCC(C)c1ccc2oc(-c3ccc(NC(=O)c4cc5ccccc5o4)cc3)nc2c1 (centres undefined) | -8.57% | 
54 | Cc1ccc(S(=O)(=O)N(Cc2nc(-c3ccc(Cl)cc3)no2)C2CCCCC2)cc1 | 19% | 
55 | Cc1nc(-c2ccc(F)cc2)c(CC(=O)N(C)CC(=O)Nc2c(C)cccc2C)s1 | -12% [at 102 µM] | 
56 | COc1cccc(Cn2c(SCc3ccc(C(=O)N4CCC(C)CC4)cc3)nc3ccncc32)c1 |  | 1.78 µM (active)
57 | COc1ccc(C(=O)c2c3ccc([N+](=O)[O-])cc3[n+]([O-])n2CCCN)cc1 | -22.2% [at 2.33 µM] | 
58 | COc1ccc(NC(=O)CSc2nccn2C2CCCC2)cc1OC | 9.83% | 
59 | N#C/C(=C\c1ccccc1F)c1nc2ccccc2c(=O)[nH]1 | -20% | 
60 | O=C(CSc1nnc(Nc2ccccc2F)s1)NC1CCCC1 |  | 8.91 µM (active)
61 | COCc1nnc(NC(=O)CS(=O)(=O)Cc2ccccc2)s1 | -27% [at 12.7 µM] | 
62 | O=C(Nc1ccccc1N1CCCC1)c1ccc(F)c(S(=O)(=O)N2CCOCC2)c1 | -5.62% [at 0.501 µM] | 
63 | COc1ccccc1CNC(=O)c1ccc(-n2c(C)cc3c2CCCC3)cc1 | -4.16% | 
64 | CNS(=O)(=O)c1cccc(C(=O)NC2CCCc3ccccc32)c1 (centres undefined) | -3.96% [at 102 µM] | 
